This is an account of results in PubChem BioAssay AID2685 (National Center for Advancing Translational Sciences (NCATS), 2010).

SMILES strings stand for the structures. About 2,100 (0.66%) of roughly 320,000 compounds were called active. Roughly 53% stayed inconclusive and do not appear here. Calls come from the whole dose curve; as a rule, active = well fitted inhibition curve with a large enough effect in the signal ratio, with a control signal flat (not every such curve was filed as active); inconclusive = small, poorly fitted or top-dose-only effect, or effect the other way, or a change in a side signal; inactive = flat fitted curve, though single readings scatter; the % refers to the signal ratio. The full list was thinned out, with actives kept by preference.
Potency is the fitted concentration of half-maximal effect.

This assay is described as follows: qHTS Assay for Lipid Storage Modulators in Drosophila S3 Cells.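 For cell number change: cells counted by Cell Tracker Red CMTPX staining in the red channel.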 For lipid storage change, negative = inhibition: % is set by controls: 0 for no effect and ±100 for the full control effect. The conditions noted are these: BODIPY lipid droplet fluorescence, 18-24 h, cells fed with added oleic acid; cell number change: measured here: cell count max response; series mostly up to 46.1 µM; lipid storage change, negative = inhibition: at the top concentration. The gist of the method:
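Drosophila S3 cells loaded with oleic acid (400 uM, as added) and compounds at several concentrations; lipid droplets imaged by 488-nm laser-scanning cytometry, 500–530 nm intensity and object ratio to cell channel. Percent activity normalized to 20 uM Triacsin C.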
(In general: In qHTS, concentration-response curves come from the screen itself.)
Turning to `COc1ccc(CCN(/C=C2\Sc3ccccc3C2=O)C(C)=O)cc1OC`, the “lipid storage change, negative = inhibition” value was -6.81% (inactive) and the cell number change came to 23.5%.

On to `O=C(O)Cc1sc(Nc2cccc3ccccc23)nc1-c1ccc(F)cc1`, for which the “lipid storage change, negative = inhibition” value was -9.11% (inactive) and the cell number change was 12.9%.

Take `CN=C(Nc1ccc(C(=O)OC)s1)c1ccccc1`: the “lipid storage change, negative = inhibition” value is 12.5% (inactive). With `COC(=O)N1[C@H](Cc2ccccc2)C=C[C@]1(C)C(=O)O`, the “lipid storage change, negative = inhibition” value is -10.2% (inactive) and the cell number change is -7.24%.

Consider `O=C(c1ccc(-c2ccccc2)cc1)N1CCN(Cc2ccccn2)CC1`, for which the molecule was classed as inactive and the cell number change worked out at -0.729%. For `COc1ccc(CCNc2nc(-c3cccnc3)nc3ccccc23)cc1OC`, the Potency was 9.2 µM (active) and the cell number change is 0.794%. As to `Cc1cccc([C@@H]2[C@@H]3C(=O)N(Cc4ccccc4)C(=O)[C@@H]3[C@]3(C)C(=O)N(c4cccc(Cl)c4)C(=O)N23)c1`, the molecule was called inactive and the cell number change was -9.71%. As to `CCC(C)c1ccccc1OCC(=O)NN1C(=O)c2ccccc2C1=O` (stereo unspecified), the “lipid storage change, negative = inhibition” value is 25.3% (inactive) and the cell number change was -0.73%. The like results for `CCCc1cc(=O)oc2cc(OCC(=O)N3C[C@H]4C[C@@H](C3)c3cccc(=O)n3C4)c(Cl)cc12` were, in that order, -2.74% (inactive) and 3.02%. Turning to `Cc1ccc(/C=C/C(=O)Nc2sc(C)c(C)c2C(=O)OC(C)C)o1`, the result was inactive and the cell number change was 0.157%. Take `Cc1cc(NS(=O)(=O)c2ccc(NC(=O)CN3C(=O)c4ccccc4C3=O)cc2)nc(C)n1`: the molecule was called inactive. For the molecule `CCN(C(=O)COC(=O)/C=C/c1ccc(O)c(OC)c1)C1CCS(=O)(=O)C1` (stereo unspecified), the Potency is 13 µM (active) and the cell number change was -23.9%. For the molecule `Cc1ccc2c(c1)C(=O)C(=O)N2CCCOc1ccccc1C`, the “lipid storage change, negative = inhibition” value was 0.449% (inactive) and the cell number change was found to be -3.05%. As for `Cc1ccc(S(=O)(=O)c2cc3c(=O)n4cc(C)ccc4nc3n(CC3CCCO3)c2=N)cc1` (stereo unspecified), the “lipid storage change, negative = inhibition” value is 10.8% (inactive) and the cell number change is -5.73%. In the case of `CC(=O)Nc1ccc(S(=O)(=O)NCCC(=O)NCCCc2ccccc2)cc1`, the Potency was 1.64 µM (active) and the cell number change was 6.57%. Turning to `O=C(CN1C(=O)/C(=C/c2cccc(Br)c2)SC1=S)NCCCN1CCOCC1`, the “lipid storage change, negative = inhibition” value is -12% (inactive). On to `O=C(Nc1ccccc1)c1cccnc1NCCc1ccccc1`, for which the “lipid storage change, negative = inhibition” value is -0.163% (inactive) and the cell number change was -3.52%. The like results for `CCN1C(=O)[C@@H]2[C@@H](c3ccc(-c4ccc5c(c4)OCO5)c(OC)c3)N3CCC[C@@]3(C(=O)OC)[C@@H]2C1=O` were, in that order, 5.27% (inactive) and -1.65%. In the case of `CCc1ccc(S(=O)(=O)/N=C2\C=C(Nc3ccc(O)cc3)C(=O)c3ccccc32)cc1`, the outcome was inactive and the cell number change was 15.8%. With `Cc1ccc(-n2c(C)cc(C(=O)COc3c(CO)cc(F)cc3CO)c2C)cc1C`, the Potency was 8.2 µM (active) and the cell number change is 4.17%. Turning to `CC(C)(C)c1cc(C(=O)NNc2ccc(OC(F)(F)F)cc2)n(Cc2ccccc2)n1`, the “lipid storage change, negative = inhibition” value was 4.79% (inactive) and the cell number change worked out at 8.19%. In the case of `CC1CCCCN1S(=O)(=O)c1ccc2c(c1)CCN2C(=O)C1CCC1` (stereo unspecified), the “lipid storage change, negative = inhibition” value is -6.29% (inactive) and the cell number change is 0.0968%. Take `Cc1cc(C)nc(NC(=O)/C=C/c2cccs2)c1`: the “lipid storage change, negative = inhibition” value was 20.5% (inactive) and the cell number change amounted to -8.29%.

For the molecule `COC(=O)NNC(=O)c1ccccc1C`, the Potency is 25.9 µM (active) and the cell number change was -4.05%. Consider `Cn1cc(/C=C/c2cc[n+](C)cc2)c2cc(F)ccc21`, for which the Potency was 25.9 µM (active) and the cell number change is 5.37%. With `Cc1c([N+](=O)[O-])c([N+](=O)[O-])nn1CC(=O)NCCc1ccccc1`, the “lipid storage change, negative = inhibition” value is -10.5% (inactive) and the cell number change was found to be 2.95%. For `CC(=O)Nc1ccc(-c2csc(NC(=O)C3=COCCO3)n2)cc1`, the lipid storage change, negative = inhibition is -16.5% [at 0.0737 µM] (inactive). In the case of `CCCCC(CC)C(=O)Nc1ccc(Nc2ccccc2)cc1` (stereo unspecified), the “lipid storage change, negative = inhibition” value was 25% (inactive) and the cell number change came out at -8.16%. As to `Cc1ccc(S(=O)(=O)N2CCN(C(=O)CN3CCCSc4ccccc43)CC2)cc1`, the “lipid storage change, negative = inhibition” value was 14.9% (inactive) and the cell number change was 6.28%. As for `CS(=O)(=O)Cc1ccc(C(=O)N(CCc2ccccc2)Cc2ccccc2)cc1`, the result was inactive and the cell number change is -0.348%. As to `O=C(NNC(=O)C1CC1)c1cc(Cl)nc2ccccc12`, the “lipid storage change, negative = inhibition” value is 12% (inactive) and the cell number change was 13.7%. The like results for `Cn1cncc1C#Cc1ccc2cc(C3(O)CCCCC3)oc(=O)c2c1` were, in that order, 11.5% (inactive) and -13.7%. The like results for `Cc1ccccc1-n1ncc2c1CC(C)(C)CC2NC(=O)c1snnc1C` (stereo unspecified) were, in that order, 2.11% (inactive) and 7.34%. The like results for `Cc1ccccc1C(=O)NNC(=O)c1ccoc1C` were, in that order, 13.5% (inactive) and 21.8%.

Turning to `CCOc1ccc(NC(=O)CCC(=O)NNC(=O)Nc2ccc(Cl)cc2)cc1`, the “lipid storage change, negative = inhibition” value is 9.1% (inactive) and the cell number change was 10.6%. The like results for `O=C(CCCn1c(SCc2cccc(F)c2)nc2ccccc2c1=O)NCC1CCCO1` (stereo unspecified) were, in that order, -7.37% (inactive) and -0.301%. The like results for `Cc1cccc(N(NC(=O)C(C)(C)O)C(=O)c2ccccc2)c1` were, in that order, -3.6% (inactive) and 7.68%. In the case of `CCn1c(=O)c2ccccc2n(CC(=O)NCCC2=CCCCC2)c1=O`, the “lipid storage change, negative = inhibition” value is 3.41% (inactive) and the cell number change turned out to be 25.4%. The like results for `CC(=O)Nc1ccc2nc(NS(=O)(=O)c3ccc(C)cc3)sc2c1` were, in that order, 14.3% (inactive) and 2.04%.

Turning to `COc1ccc(S(=O)(=O)c2c(O)c3ccc(C(=O)Nc4ccccc4)cc3[nH]c2=O)cc1`, the call was inactive and the cell number change was 23%. Consider `COc1cc(OC)c(C(=O)Nc2ccc(S(=O)(=O)N3CCCCC3)cc2)cc1OC`, for which the Potency is 6.51 µM (active) and the cell number change was 2.89%. Consider `O=C(O)CCC(=O)Nc1nnc(C(F)(F)F)s1`, for which the Potency is 29.1 µM (active) and the cell number change turned out to be -2.24%. For `Cc1[nH]c(C)c(S(=O)(=O)Nc2ccc(OC(F)(F)F)cc2)c1C(=O)N1CCCCC1`, the Potency is 4.11 µM (active) and the cell number change is -12.7%.

As to `CCC(=O)Nc1c2c(nn1-c1ccc(OC)cc1)CS(=O)C2` (stereo unspecified), the “lipid storage change, negative = inhibition” value is -15% (inactive) and the cell number change was -17%.

Turning to `COc1ccc(-c2nc(/C=C3\C(C)=Nc4ccccc43)c(O)o2)cc1`, the “lipid storage change, negative = inhibition” value is -27.4% (inactive) and the cell number change is 8.93%.
